Luc counter – Counterscreen for Luciferase (Kinase-Glo TM) Inhibition; Potency, µM (titrated, usually from 38.3 µM), without a hit: at the top dose activity change, negative = inhibition, hits mostly inhibitors; Luciferin 4-monooxygenase (Photuris pensylvanica), Q27757; actives 0.28% (n = 200,000); Kinase-Glo luciferase, ATP luminescence, 8 min; note: % is set by controls: 0 for no effect and ±100 for the full control effect; nearly all actives have a fitted effect of over 60% in size
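Luminescence was the read-out, taken after 8-minute incubation at ambient temperature. Luciferase turned over luciferin with 10 uM ATP in imidazole pH 7.2 buffer containing KCl, MgCl2, Tween 20 and BSA.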
NPC1 promoter act – qHTS Assay for NPC1 Promoter Activators. Huh7 NPC1 promoter luciferase reporter, 24 h. Potency, µM (highest dose often 9.22 µM), for inactives: at the highest dose activation, most hits filed as activators. actives 2.4% (n = 320,000). AID 485313, 2010; note: % of control where 0% means no effect; nearly all actives have a fitted effect of over 60% in size
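Readout is luciferase luminescence, reflecting NPC1 promoter activation in stably transfected Huh7 cells after 24 h compound exposure at 37 °C in reduced-serum medium with 10% FBS.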
Rab9 promoter act – qHTS Assay for Rab9 Promoter Activators. actives 2.8% (n = 320,000). Huh7 Rab9 promoter-luciferase reporter, luminescence, 24 h. Potency, µM (doses to about 9.22 µM), inactives show top-dose activation, negative = inhibition, usual class: activators; note: % of control where 0% means no effect; nearly all actives have a fitted effect of over 60% in size
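Huh7 reporter line, Rab9 promoter upstream of luciferase. Compound exposure 24 h at 37 °C in reduced-serum medium with 10% FBS. Read-out: luminescence.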
FLuc modulator – qHTS profiling assay for firefly luciferase inhibitor/activator using purifed enzyme and Km concentrations of substrates (counterscreen for miR-21 project); Potency, µM (series often up to 57.5 µM), for the others: top-dose activity change, negative = inhibition, actives largely listed as inhibitors; actives 6.9% (n = 360,000); Luciferin 4-monooxygenase (Photinus pyralis), P08659; AID 588342, 2011; purified FLuc, Km substrates, luminescence inhibition;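 note: plate controls were vehicle for no effect and reference inhibitor for full effect; nearly all actives have a fitted effect of over 55% in size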
Target sequence (P08659 whole entry, looked up): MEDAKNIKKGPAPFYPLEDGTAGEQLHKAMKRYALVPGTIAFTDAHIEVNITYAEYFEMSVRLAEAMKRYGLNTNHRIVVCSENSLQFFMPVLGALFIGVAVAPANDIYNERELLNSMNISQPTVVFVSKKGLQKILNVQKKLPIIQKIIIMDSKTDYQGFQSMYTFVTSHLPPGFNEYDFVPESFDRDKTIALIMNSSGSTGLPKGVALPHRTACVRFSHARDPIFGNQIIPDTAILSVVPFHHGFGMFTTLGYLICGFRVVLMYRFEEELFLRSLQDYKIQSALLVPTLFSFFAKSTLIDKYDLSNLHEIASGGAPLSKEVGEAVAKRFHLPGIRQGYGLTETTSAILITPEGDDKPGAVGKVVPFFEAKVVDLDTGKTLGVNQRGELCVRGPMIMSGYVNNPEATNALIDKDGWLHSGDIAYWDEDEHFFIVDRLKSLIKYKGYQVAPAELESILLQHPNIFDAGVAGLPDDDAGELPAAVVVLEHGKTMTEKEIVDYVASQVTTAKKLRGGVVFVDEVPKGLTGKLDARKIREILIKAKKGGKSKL
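Biochemical qHTS of compounds, final roughly 60 µM downward over six points, against 10 nM purified firefly luciferase using Km concentrations of substrates (10 uM D-luciferin, 10 uM ATP) in Tris acetate pH 7.5 buffer; luminescence output.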
ELG1 genotox – qHTS screen for small molecules that induce genotoxicity in human embryonic kidney (HEK293T) cells expressing luciferase-tagged ELG1. HEK293T ELG1-luciferase reporter, luminescence, 16 h. Potency, µM (highest dose often 46 µM), inactives show at the top dose activity change, positive = activation, actives largely listed as activators. actives 1.3% (n = 330,000); note: % of control where 0% means no effect; nearly all actives have a fitted effect of over 60% in size
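ELG1-luciferase HEK293T cells, 2,000/well; compound pinned in; 16 hr, 37 °C, 5% CO2; ONE-Glo, 30 min RT; luminescence on CCD imager.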
SMN2 splice enh – qHTS Assay for Enhancers of SMN2 Splice Variant Expression; actives 2.8% (n = 210,000); AID 1458, 2008; HEK293 SMN2-luciferase splicing reporter, luminescence, 30-36 h; Potency, µM (titrated, usually from 46.1 µM), for the others: top-dose activity change, positive = activation, most hits filed as activators; note: % of control where 0% means no effect; nearly all actives have a fitted effect of over 55% in size
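HEK293 cells carry an SMN2 minigene-luciferase reporter in which exon 7 inclusion puts luciferase in frame. Cells were seeded at 2000 cells/well, attached for 10-12 hours, then exposed to compounds for 30-36 hours at 37C before ONE-Glo luminescence.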
Starred values were filed as active, the others as inactive; ? = inconclusive; / = not tested or not shown; [ ] = remark or other dose. Compounds with a hit are over-represented: about 7.5% of the library has one in this group of screens. Calls come from the whole dose curve; as a rule, active = well fitted curve in the direction sought with a large enough effect; inconclusive = small, poorly fitted or top-dose-only effect, or another doubt; inactive = no such curve, though single readings can be large; an effect the other way counts as inactive or inconclusive. Potency is the fitted concentration of half-maximal effect.

SMILES | Luc counter | NPC1 promoter act | Rab9 promoter act | FLuc modulator | ELG1 genotox | SMN2 splice enh
Clc1ccc(-c2cc(-c3ccccc3)on2)cc1 | / | 1.41µM* | 1.26µM* | 0.849µM* | ? | /
O=C(CSc1ccc(-c2ccccc2)nn1)Nc1ccc2c(c1)OCCO2 | -1.1% | 21.0% | ? | 10.7µM* | ? | 15.8µM*
Cc1cccc(C)c1N/C=C/c1onc(C)c1[N+](=O)[O-] | -0.9% | / | / | 3.1% | / | -0.9%
O=C(CN1C(=O)COc2ccc(Cl)cc21)Nc1ccccn1 | / | -1.5% | -8.3% | -0.4% | 0.1% | /
N#Cc1cc2c(nc1SCC(=O)O)CCCCC2 | / | -6.1% | -0.4% | -5.1% | 0.6% | /
CCNC(=S)NNC(=O)c1cc(-c2cccc(OC)c2)nc2ccccc12 | ? | 24.3% | 15.2% | 0.675µM* | ? | ?
COc1ccccc1/C=C/C(=O)OCC(=O)NC1CCCCCCC1 | / | / | / | / | -0.2% | /
COc1nc(C)ccc1-c1noc(-c2cccnc2)n1 | / | ? | ? | 23.9µM* | ? | /
Cc1cc(C)c(NC(=O)Cn2nnc3sc4c(c3c2=O)CCC(C(C)(C)C)C4)c(C)c1 (stereo not drawn) | / | / | / | 2.6% | / | -3.5%
CNC(=O)NC(=S)NC(=O)c1ccc(OC)cc1 | 0.7% | 16.5% | 21.2% | -16.7% | 9.8% | -1.3%
Cc1ccc(CN2CC(C(=O)N3CCN(S(=O)(=O)c4cccc(F)c4)CC3)CC2=O)cc1 (stereo not drawn) | / | -3.5% | -8.7% | 1.1% | -4.7% | /
O=C(NC1=NCCS1)c1cc(-c2cccs2)nc2ccccc12 | / | 2.0% | 0.5% | 12µM* | -9.9% | /
NC(=O)c1ccccc1N/C=C/C(=O)c1ccc(Cl)cc1 | ? | 0.398µM* | 0.398µM* | 0.239µM* | ? | 8.91µM*
O=C(c1cnn2c1NC(=C1CC1)C=C2C(F)F)N(C1CCCCC1)C1CCCCC1 | / | / | / | 0.8% | / | /
COC(=O)CC(=O)CSc1nc2c(cc1C#N)CCCCC2 | 2.8% | 21.6% | ? | 5.36µM* | ? | ?
O=C(CSc1nc(=O)n(Cc2ccco2)c2c1CCC2)Nc1cccc(F)c1 | / | / | / | -12.7% | / | /
C/C(=N\Nc1cc(C)nc(NCc2ccccc2)n1)c1cccc([N+](=O)[O-])c1 | / | 0.8% | -5.1% | 12µM* | -1.6% | /
Cc1cc(NC(=O)c2cccs2)ncc1NC(=O)C(C)(C)C | / | 0.891µM* | 1.41µM* | 10.7µM* | 4.11µM* | /
Cc1ccc(-n2nc3ccc(N)cc3n2)cc1C | / | 1.58µM* | 0.501µM* | 0.477µM* | 0.92µM* | /
CC1=C(c2ccc(Cl)cc2)S(=O)(=O)NC1=NCCCN1CCN(c2cc(C)ccc2C)CC1 | / | / | / | -3.4% | / | /
Cc1ccc(-c2nc(-c3nccc4ccccc34)oc2-c2ccccc2)cc1 | -14.9%[7.66 µM] | ? | 3.16µM* | 3.01µM* | ? | 3.55µM*
Oc1ccccc1C=NCCN=Cc1ccccc1O | / | -0.1% | 1.5% | -6.7% | -0.1% | /
O=[N+]([O-])c1cccc(/C=N/Nc2nnc(-c3ccccc3)c(-c3ccccc3)n2)c1 | 0.5% | -0.2% | -0.5% | -0.4% | -1.6% | -7.3%
O=C(Nc1ccc(NC(=O)c2ccco2)cc1)c1ccco1 | / | 7.0% | 5.5% | 0.8% | 15.9% | /
Cn1ccnc1SCC(=O)c1ccc2ccccc2c1 | -6.8% | 2.24µM* | 1µM* | 8.49µM* | ? | ?
SMILES | Luc counter | NPC1 promoter act | Rab9 promoter act | FLuc modulator | ELG1 genotox | SMN2 splice enh
CCC(=O)Nc1ccc(NC(=O)c2cccc(OC)c2)nc1 | -7.3% | ? | 2.24µM* | 10.7µM* | ? | 11.2µM*
CCNc1nc(N)nc(Oc2ccc(C(=O)OC)cc2)n1 | -2.4% | ? | 3.16µM* | 19µM* | 11.6µM* | 25.1µM*
Cc1ccc(NC(=O)COC(=O)C2CC2)cc1Cl | / | -2.3% | 1.0% | 15.1µM* | 2.6% | /
N#CC1=C(Nc2ccc(Br)cc2)CCC1 | -6.7% | -0.5% | 6.9% | -22.3% | ? | /
COc1ccc(C(=O)Nc2cccc(-c3ccc4nncn4n3)c2)cc1 | 0.7% | -3.4% | -4.4% | 16.9µM* | -6.2% | -5.3%
c1ccc(CN2CCN(c3nc4ccccc4c4ccccc34)CC2)cc1 | -1.2% | 2.4% | -3.6% | -0.1% | -5.7% | -19.4%
Cc1ccc(C(=O)Oc2ccc(/C=C3\C(=N)N4N=C(N5CCOCC5)SC4=NC3=O)cc2)cc1 | / | ? | ? | ? | 23.1µM* | /
CC(=O)Nc1cccc(NC(=O)CSc2nccn2Cc2ccccc2)c1 | / | -6.1% | -6.6% | -4.9% | -9.6% | /
CCOC(=O)c1cnn(-c2cc(C)c3ccccc3n2)c1N | -3.7% | ? | -30.8% | 8.49µM* | 7.0% | 0.5%
CCOC(=O)CSc1nc(N)nc(C)c1Cl | -0.4% | 0.8% | -1.6% | 23.9µM* | -4.4% | /
COc1ccc(NC(=O)/C=C/c2ccccc2)c([N+](=O)[O-])c1 | -6.3% | ? | 3.16µM* | ? | ? | 10µM*
Cc1ccc(NC(=O)Cn2ccn(Cc3ccc(Cl)cc3)c(=O)c2=O)cc1C | / | / | / | 2.9% | / | /
O=C(NC(=S)Nc1ccccc1)c1cccs1 | / | 2µM* | ? | 16.9µM* | ? | /
O=C(Nc1cccc([N+](=O)[O-])c1)c1[nH]ncc1Cl | -7.8% | 3.16µM* | 3.98µM* | 16.9µM* | ? | 11.2µM*
COc1ccc(C(=O)NCC(c2ccc3c(c2)OCO3)N2CCN(c3ccccc3F)CC2)cc1 (stereo not drawn) | / | / | / | -4.0% | / | /
Cc1ccn2c(NC(=O)c3ccccc3)c(-c3ccccc3)nc2c1 | / | 1.6% | 9.2% | -10.5% | 2.8% | /
CC(C)OC(=O)c1ccc(NC(=O)C2C3CC4OC(=O)C2C4C3)cc1 (stereo not drawn) | 1.4% | ? | 2.82µM* | 21.3µM* | 11.9% | 11.2µM*
CSc1ccc(C2c3c(oc4ccc(F)cc4c3=O)C(=O)N2c2ccc(C)cn2)cc1 (stereo not drawn) | / | / | / | 2.1% | / | -1.1%
CCOC(=O)C1CCN(C(c2ccc(C)cc2)c2c(O)cc(C)n(CCOC)c2=O)CC1 (stereo not drawn) | / | / | / | 5.5% | / | /
Fc1ccccc1CSc1nnc(-c2cccs2)o1 | 8.5% | 1.78µM* | 1.78µM* | 5.36µM* | 8.2µM* | 12.6µM*
CCc1nc(-c2ccc(C)nc2OC)no1 | -1.6% | 1.9% | -1.0% | 2.5%[2.3 µM] | 1.3% | -3.9%

Bioassay records as filed in PubChem BioAssay.
